The values that follow come from PubChem BioAssay (NCATS).

Each structure is given as a SMILES string. Records with an inconclusive call do not appear. Values without a mark were called inactive. Activity calls are given as the source filed them. Calls follow the shape of the dose curve; as a rule, active = well fitted inhibition curve with a large enough effect; inconclusive = small, poorly fitted or top-dose-only effect; inactive = flat fitted curve, though single readings scatter.
% is scaled to controls: 0 for no effect and ±100 for the full control effect; potency is read from the fitted curve at half-maximal effect.

This experiment has as its system KB-3-1. The experiment is described as follows: Cytotoxic Profiling of Annotated Libraries Using Quantitative High-Throughput Screening (AID 1296008). Also: nearly all actives have a fitted effect of over 60% in size. The note with it: Five cell lines viability, CellTiter-Glo ATP luminescence, 48-72 h; max response: active compounds read low. An excerpt:
Cell-based phenotypic screening is a commonly used approach to discover biological pathways, novel drug targets, chemical probes and high-quality hit-to-lead molecules. Many hits identified from high-throughput screening campaign are ruled out through a series of follow-up potency, selectivity/specificity, and cytotoxicity assays. Prioritization of molecules with little or no cytotoxicity for a more in-depth downstream evaluation influence the future direction of projects, so cytotoxicity profiling of the screening libraries at early stage is essential for increasing the likelihood of candidate success. […] For the annotated library, we also examined the primary targets and mechanistic pathways regularly associated with cell death. To our knowledge, this is the first study to use high-throughput screening to profile large libraries for cytotoxicity assessment in both normal and cancer cell lines. In summary, the results generated here constitutes a valuable resource for the scientific community and provides insight on identifying cytotoxic compounds with particular mechanisms of action, and prioritizing compounds with suitable cytotoxicity profile for further evaluation.
A pintool (Kalypsys) was used to transfer 23 nL of compound solution to the 1536-well assay plates. After 48 or 72 hr incubation at 37 degree Celsius, 5% CO2 and 95% humidity, 2.5 uL of CellTiter-Glo (Promega) was dispensed into each well using a dispenser (Aspect Automation, St. Paul, MN) with solenoid valves (Lee Valves, Westbrook CT). Plates were left at room temperature for 10 min before imaging the ATP-coupled luminescence using a ViewLux microplate imager (PerkinElmer, Waltham, MA).
As for `O=C1NC(c2cccc([N+](=O)[O-])c2)=CCN1c1ccccc1O`, the max response is -1.53%.

As to `CC(CCc1ccc2c(c1)OCO2)NN` (stereo not given), the max response is -13.1%. `N[C@@H](Cn1ccc(=O)c(O)c1)C(=O)O`: the max response is 7.53%. For the compound `O=C(CCCCC(=O)Nc1c(I)cc(I)c(C(=O)O)c1I)Nc1c(I)cc(I)c(C(=O)O)c1I`, the max response was -11.9%. Regarding `O=C(O)c1[nH]n(-c2ccc(S(=O)(=O)O)cc2)c(=O)c1N=Nc1ccc(S(=O)(=O)O)cc1`, the max response is 3.04%. For `CN1CC[C@H](c2c(O)cc(O)c3c(=O)cc(-c4ccccc4Cl)oc23)[C@H](O)C1`, the Potency is 1.03 µM (active). As to `CO[C@@]1(NC(=O)CSC[C@@H](N)C(=O)O)C(=O)N2C(C(=O)O)=C(CSc3nnnn3C)CS[C@@H]21`, the max response was -3.72%. In the case of `CCN1CCN(c2cc(-c3ccc(F)cc3)c3c(n2)CCCCCC3)CC1`, the max response is -12.5%. Take `CC(=O)Nc1ccc(S(=O)(=O)Nc2cc(C)on2)cc1`: the max response is -4.05%. Regarding `O=C(COCCOCCOCC(=O)Nc1c(I)cc(I)c(C(=O)O)c1I)Nc1c(I)cc(I)c(C(=O)O)c1I`, the max response is -17%.

For the compound `COC(=O)C1=CO[C@@H](O)[C@@H]2C(CO)=CC[C@H]12`, the max response is -12.1%. Turning to `CCOC(=O)NNc1nncc2ccccc12`, the max response was -9.29%. `Cc1c(C)c2c(c(C)c1OC(=O)CCC(=O)OCCO)CC[C@@](C)(CCC[C@H](C)CCC[C@H](C)CCCC(C)C)O2`: the max response was -31.1%. Same read-out and setting: in the case of `CC(NCCC(c1ccccc1)c1ccccc1)c1ccccc1` (stereo not given) it was -10.5%; in that of `OCCOCCN1CCN(C(c2ccccc2)c2ccc(Cl)cc2)CC1` (stereo not given), 15.7%; in that of `CC1c2ccccc2CN1NC(=O)c1ccc(Cl)c(S(N)(=O)=O)c1` (stereo not given), 8.25%. With `C[C@@]12CCC[C@H]1[C@@H]1CC[C@H]3C[C@@H](O)CC[C@]3(C)[C@H]1CC2`, the max response is -1.74%. Turning to `COc1cc(C(=O)NC2CCCNC2)cc(OC)c1OC` (stereo not given), the max response was -17.2%. Take `CN(CC1(C)CCCO1)S(=O)(=O)c1ccc(Cl)c(S(N)(=O)=O)c1` (stereo not given): the outcome was inactive. On to `Cc1cc(C(C)(C)C)c(O)c(C(C)(C)C)c1`, for which the max response was -9.85%. Still for that read-out and setting: under `COc1ccccc1N1CCN(CCN2C(=O)CC3(CCCC3)CC2=O)CC1` stands 1.39%. Turning to `O=C(O)/C=C(\CC(=O)O)C(=O)O`, the max response is -12.2%.

On to `Cc1ncc(CO)c(CO)c1O`, for which the max response is -24.2%.

Turning to `CC(C)N(CCC(=O)c1ccc2ccccc2c1)Cc1ccccc1`, the max response is -5.46%. Still for that read-out and setting: in the case of `CCNC(=O)NCCCOc1cccc(CN2CCCCC2)c1` it was -12.8%.

In the case of `O=C(O)[C@@H](O)[C@H](O)[C@H](O)[C@@H](O)C(=O)O`, the max response was -10.9%.

As to `CCCCCC1Nc2cc(C(F)(F)F)c(S(N)(=O)=O)cc2S(=O)(=O)N1` (stereo not given), the max response was -12.8%. Regarding `Nc1ncnc2n[nH]c(Nc3ccc(F)cc3)c12`, the result was inactive.

With `Nc1c[n+](N2CCOCC2)no1`, the max response was -10.9%. Take `Cc1ccccc1C(=O)N1CC/C(=N\OS(=O)(=O)O)c2ccc(Cl)cc21`: the max response is 9.71%. `COc1ccccc1OCC1CNC(=O)O1` (stereo not given): the max response is -0.906%. In the case of `C[C@H]1NCc2cc(-c3ccc4c(=O)c(C(=O)O)cn(C5CC5)c4c3OC(F)F)ccc21`, the max response was -9.83%. Consider `CC(=O)Oc1ccc(C2(c3ccc(OC(C)=O)cc3)Oc3ccccc3NC2=O)cc1`, for which the Potency is 18.4 µM (active). As to `CO[C@]1(NC(=O)CSC(F)F)C(=O)N2C(C(=O)O)=C(CSc3nnnn3CCO)CO[C@H]21`, the result was inactive. As to `Oc1ccccc1`, the max response is -6.38%. With `N=C(N)c1ccc(OCCCOc2ccc(C(=N)N)cc2)cc1`, the max response is -29%. For `C1N2CN3CN1CN(C2)C3`, the max response was -1.26%. Turning to `CCOC(=O)Cn1cccc1-c1nc(-c2ccc(OC)cc2)c(-c2ccc(OC)cc2)s1`, the max response is 5.97%. The same measure, in the same setting: in the case of `NCC(=O)O` it was -10.5%; in that of `CC(=O)N(CC(O)CO)c1c(I)c(C(=O)NCCO)c(I)c(C(=O)NCC(O)CO)c1I` (stereo not given), -13%.
